Bioassay records deposited in PubChem BioAssay by several laboratories.
rCAG RNA binder = binds r(CAG) RNA repeats; r(CAG) RNA repeat, TO-PRO-1 dye displacement fluorescence; inhibition, % at 3 µM; 370,000 tested, 1.3% active;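 active = inhibition above the plate cutoff, the mean of all test compounds on that plate plus 3 SD, cut at about 35% in these data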;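 also: 0% = DMSO alone and 100% = 100 µM mitoxantrone as full dye displacement; higher means more dye released from RNA so lower well fluorescence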
FAS-TE inh = inhibitors of human fatty acid synthase thioesterase domain. P49327. recombinant FAS-TE, OMFH fluorogenic substrate, fluorescence endpoint. inhibition, % at 15 µM. 360,000 tested, 0.67% active. AID 602261;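 active = compounds whose normalised, plate-corrected inhibition of enzyme fluorescence in the single-dose primary screen is 50% or more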;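 also: 0% = DMSO with enzyme and 100% = substrate without enzyme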
NR3A LBD binder = modulators (binders) of human NR3A ligand-binding domain; Tm shift relative to glycine control, % at 25 µM; NR3A LBD differential scanning fluorimetry, Tm shift; 0% = protein alone, 100% = glycine-bound protein; 340,000 tested, 2.5% active;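 active = melting temperature shift of at least 10% of the positive control shift, at one fixed dose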
NadD block = NadD (S. aureus) enzyme inhibition | 360,000 tested, 0.78% active | AID 602399 | inhibition, % at 20 µM | purified NadD enzyme, colorimetric absorbance read-out; in the data active = inhibition above about 26%
rCAG bind conf = r(CAG) RNA repeat binding, confirmation | shares compounds with rCAG RNA binder | TO-PRO-1 dye displacement fluorescence | inhibition, % at 3 µM | 4,300 tested, 70% active;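 active = inhibition above a per-plate cutoff, the mean inhibition of sample wells plus 3 SD, cut at about 35% in these data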;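 also: loss of TO-PRO-1 fluorescence as compound displaces dye from 1x1 AA loop RNA; 0% = DMSO only wells and 100% = 100 µM mitoxantrone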
DNA CAG counter = disrupts DNA CAG TO-PRO-1 complex, flagging rCAG hits; shares compounds with rCAG RNA binder; d(CAG) DNA oligo TO-PRO-1 dye displacement, fluorescence; inhibition, % at 3 µM; 4,300 tested, 94% active;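 active = inhibition above its plate's cutoff, the mean test-well inhibition plus 3 SD, cut at about 4.8% in these data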;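 also: 0% = DNA dye mix with DMSO and 100% = 100 µM mitoxantrone; hits displace the dye from DNA and so lower well fluorescence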
DNA CAG DR = counter-screen for rCAG binders: inhibitors of DNA CAG TO-PRO-1 complex; shares compounds with rCAG RNA binder; IC50, µM; 250 tested, 20% active; DNA CAG/GTC duplex TO-PRO-1 dye displacement fluorescence; in the data active = IC50 below about 10 µM
Numbers without * were called inactive; . = not tested or not shown. Compounds with a hit are over-represented: about 4.3% of the library has one in this group of screens.

SMILES	rCAG RNA binder	FAS-TE inh	NR3A LBD binder	NadD block	rCAG bind conf	DNA CAG counter	others
CCOc1nc2ccccc2nc1NS(=O)(=O)c1ccc(Cl)cc1	40*	-7	-1	-8	27	4.6*
CC(C)C[C@@H]1COc2cccc(NCCO)c2S(=O)(=O)N1	1	.	.	.	.	.
COc1ccc(CNC(=O)COc2ccc(S(=O)(=O)NC(C)C)cc2)cc1	-2	-4	-3	1	.	.
CC(C)(C)C1=CC(CC(N)=O)(C(C)(C)C)OC1=O (configuration not stated)	2	.	.	.	.	.
Cc1ccc([C@@H]2CC=C(C(=O)O)[C@H](c3ccccc3F)N2S(=O)(=O)c2ccccc2C)cc1	51*	-9	1	4	59*	24*
COc1ccc(C(=O)Nc2ccncc2)cc1[N+](=O)[O-]	1	-6	2	-5	.	.
CCN1Cc2nnn(Cc3ccccc3)c2-c2ccccc2S1(=O)=O	0	.	.	.	.	.
CCc1ccc(S(=O)(=O)/N=C2\C=C(Nc3cccc(C(=O)O)c3)C(=O)c3ccccc32)cc1	81*	19	2	19	76*	37*
O=C(/C=C/c1ccc2c(c1)OCO2)Nc1c(C(=O)O)[nH]c2ccccc12	45*	-8	-19	1	38*	13*
CCOc1cc(/C=N/NC(=O)Cc2ccc(C(F)(F)F)cc2[N+](=O)[O-])c(Br)cc1OC	0	1	-1	12	.	.
O=C(CCC(=O)OCC(=O)c1ccc(F)cc1)NC1CCCCC1	-3	-6	-1	7	.	.
CC(C)c1ccc(OCC(=O)Nc2cccc(C(=O)Nc3ccccc3C(=O)O)c2)cc1	82*	23	4	11	88*	63*
COc1ccc(OC)c(C(=O)c2ccccc2)c1	2	-1	.	1	.	.
Cc1cc(NS(=O)(=O)c2ccc(NC(=S)NC(=O)/C=C/c3ccccc3)cc2)no1	71*	1	-15	7	47*	17*
CC1(C)CC(=O)C2=C(C1)c1c(ccc3ccccc13)NC2c1cc([N+](=O)[O-])cc([N+](=O)[O-])c1O (configuration not stated)	93*	46	5	27	89*	64*
COc1cc2c(cc1NC(=O)c1ccccc1-c1ccccc1C(=O)O)-c1ccccc1C2	66*	-1	.	4	60*	20*
Cc1cccc(CCNC(=O)c2ccc3c(c2)ncn3C2CCCCC2)c1	0	.	.	.	.	.
C=CCNC(=O)c1ccc([N+](=O)[O-])c(Cl)c1	-1	0	-1	-6	.	.
CCOc1ccccc1C(=O)Nc1ccc(C(=O)c2ccccc2)cc1	1	33	1	-8	.	.
O=C(CCN1C(=O)/C(=C\c2ccccc2F)SC1=S)Nc1ccc(C(=O)O)c(O)c1	94*	40	.	16	84*	60*
Cc1ccc(NS(=O)(=O)c2ccc(NS(=O)(=O)c3cccs3)cc2)cc1	32	2	-3	-1	.	.
O=C(Nn1c(O)c(C=C2N=c3ccccc3=N2)sc1=S)c1cccc(Cl)c1	73*	1	29*	11	43*	15*
O=S(=O)(Nc1nc(-c2ccccc2)cs1)c1cc(Cl)ccc1Cl	80*	-2	4	5	73*	38*
CCC1CCCCN1CCCNS(=O)(=O)c1ccc2c(c1)oc(=O)n2C (configuration not stated)	-3	-24	-1	5	.	.
Cc1ccc(S(=O)(=O)Nc2ccccc2C(=O)Nc2ccc(S(=O)(=O)Nc3nccc(C)n3)cc2)cc1	59*	-5	4	10	55*	24*
COC(=O)[C@]12C[C@H](CC(=O)NCCCN3CCCC3=O)C(=O)N(Cc3ccco3)C1=C[C@H](C(C)(C)C)O[C@@H]2C	-3	.	.	.	.	.
Cc1ccc(-c2csc3ncnc(N4CCc5ccccc5C4)c23)cc1	-1	28	-13	11	.	.
Cc1c(O)nc(SCC(=O)Nc2ccc3c4c(cccc24)CC3)n(-c2ccccc2)c1=O	39*	-11	2	6	25	9.2*
O=S(=O)(CS(=O)(=O)c1ccccc1Br)c1ccccc1Br	14	.	.	.	.	.
Cc1cc(C(=O)CN2c3cccc4cccc(c34)S2(=O)=O)c(C)n1C	38*	14	0	18	12	8.6*
